# Reference: PubChem BioAssay AID431 (Sanford-Burnham Center for Chemical Genomics, 2006)
# In all, about 63,000 compounds went through this assay and about 1,100 (1.7%) were called active. The entries come from a sample that favours actives as a whole. Entries with a potency or affinity are not part of this list. A number with no mark means an inactive call.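 Rule for the calls: active = compounds whose percent cytotoxicity in the single-dose primary screen, scaled between solvent and toxic-drug controls, exceeds 50; inactive = the rest.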
# Experiment: cytotoxicity in KRAS-transformed pancreatic duct cells, primary screen, cell-based, fluorescence, HTS (AID 431);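 note: 0% = DMSO solvent wells and 100% = doxorubicin-treated wells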
# Settings: HPDE-C7K KRASV12 cells, Alamar Blue viability, 48 h; at 10 µM; stronger effect = higher value
row,SMILES,cytotoxicity
1,CNc1cc(C)nc(-n2nc(C)cc2C)n1,-14.9%
2,CCN(CC)CCCN1C(=O)C(=O)/C(=C(/O)c2cc(C)ccc2C)C1c1cccnc1 (centres undefined),-4.8%
3,COc1ccc2c(c1OC)C(=O)N1c3ccccc3C(=O)N(c3ccc(F)cc3)C21 (centres undefined),12.3%
4,COCc1[nH]nc2c1C(c1ccc(F)cc1F)C(C#N)=C(N)O2 (centres undefined),-13.5%
5,CCC(C)n1nccc1NC(=O)C(C)OC(=O)c1cc2ccccc2[nH]1 (centres undefined),7%
6,Cc1ccc(C)c(Cn2c(=O)n(CCCC(=O)NCc3ccco3)c(=O)c3ccccc32)c1,56.3% (active)
7,CC1CCN(Cc2ccc(NC(=O)CC3Oc4ccccc4NC3=O)cc2)CC1 (centres undefined),0.1%
8,CCOc1ccc(C(C)(N)C(=O)O)cc1 (centres undefined),5.7%
9,C=CCNC(=O)c1ccccc1NS(=O)(=O)c1ccc(SC)cc1,26.3%
10,CCn1c(SCC(=O)Nc2ccc(N3CCOCC3)c(Cl)c2)nnc1-c1ccc(N)cc1,3.4%
11,COc1ccc(C(=O)Nn2c(SCC(=O)NCC3CCCO3)nc3ccccc3c2=O)cc1 (centres undefined),-11%
12,Cn1c(=O)c2c(nc(CN3CCN(C(=O)c4ccco4)CC3)n2CCc2ccccc2)n(C)c1=O,-4.3%
13,Cc1cc(=O)oc2c(N)c(O)ccc12,-2.8%
14,CC(=O)c1c(C)[nH]c(C(=O)N2CCc3ccccc32)c1C,10.3%
15,Cc1ccc2ncccc2c1NS(=O)(=O)c1ccccc1,-4.5%
16,Cc1ccc(-n2c(SCC(=O)Nc3ccc4c(c3)OCO4)nnc2-c2ccoc2C)cc1,17%
17,COc1ccc(C2C(C#N)=C(N)Oc3cc(O)ccc32)cc1OC (centres undefined),-2.6%
18,COc1ccccc1OCC(O)Cn1c(Br)nc2c1c(=O)[nH]c(=O)n2C (centres undefined),-3.5%
19,Cc1ccc(S(=O)(=O)NC(C)C(=O)NC2CCCCCC2)cc1 (centres undefined),1%
20,CCn1c(SCC(=O)c2ccc(Cl)cc2)nnc1-c1ccoc1C,12.2%
21,CS(=O)(=O)c1ccc2nc(NC(=O)CC3CCCC3)sc2c1,-9%
22,O=C(NCc1ccco1)c1cnc2n(c1=O)CCS2,8.6%
23,COc1ccc(-n2nnc3c(=O)n(CC(=O)NCC4CCCO4)cnc32)cc1 (centres undefined),-5%
24,CCOc1ccc(C(=O)Nc2ccc3c(c2)OCO3)cc1OCC,-16.6%
25,O=C(c1ccco1)N1CCN(C(=O)c2cccn3c(=O)c4c5c(sc4nc23)CCCC5)CC1,-9.7%

row,SMILES,cytotoxicity
1,CCSc1sccc1C1C(C#N)=C(N)N(c2cccnc2)C2=C1C(=O)CC(C)(C)C2 (centres undefined),30.9%
2,O=C(Cc1cccs1)Nc1ccc(C(=O)O)cc1,-2.8%
3,COc1cccc(N(CC(=O)Nc2ccccc2C)S(C)(=O)=O)c1,14.1%
4,O=C(NCC1CCCO1)c1cc2n(n1)C(C(F)(F)F)CC(c1ccc(Br)cc1)N2 (centres undefined),6.4%
5,c1ccc(-c2nnc3sc(-c4csc5c4CCCC5)nn23)cc1,71.6% (active)
6,Cc1ccc(-c2cc(-c3ccc(F)cc3)nc(N)c2C#N)o1,4.4%
7,Cc1sc2ncnc(Sc3nnnn3-c3ccccc3)c2c1C,101% (active)
8,CCOC(=O)c1ccc(NC(=O)C2CCN(S(=O)(=O)c3ccccc3)CC2)cc1,6.6%
9,c1ccc(-c2nc(-n3ccnc3)nc(-n3ccnc3)n2)cc1,19.8%
10,CCn1c(SCC(=O)Nc2nc(-c3ccccc3)cs2)nnc1-c1ccccc1,23.1%
11,COc1cccc(NC(=O)Cn2nnc(-c3ccccc3N)n2)c1,6.3%
12,CC(=O)OC1CC2(C)C(=O)CCC2C2CCc3cc(O)ccc3C12 (centres undefined),-12.1%
13,Cc1c(Cl)cccc1NC(=O)CSCc1cc(=O)[nH][nH]1,-8.5%
14,CN(C)Cc1c(O)ccc2occ(C(=O)c3ccccc3)c12,6.6%
15,CCOC(=O)c1c(CN2CCCCC2)n(C)c2cc(Br)c(OC)cc12,16.9%
16,CCC(=O)Nc1nnc(SCC(=O)Nc2ccc(F)cc2)s1,-4.3%
17,O=C(COn1nnc2ccc(Cl)cc21)NCc1ccccc1,3.7%
18,COc1ccc(OC)c(NC(=O)c2cnc3ccccn3c2=O)c1,12.6%
19,Cc1nc(Sc2nnnn2-c2ccccc2)c(C#N)c(C)c1C,-8%
20,CCOC(=O)CCCCNCc1ccccc1,-6.1%
21,COCCNC(=O)c1c(N)n(CCCn2ccnc2)c2nc3ccccc3nc12,6.1%
22,COc1ccccc1N1CCN(C(=O)c2nn(-c3ccccc3OC)c(=O)c3ccccc23)CC1,4.9%
23,CCCc1cc(=O)[nH]c(SCC(=O)Nc2ccc(OC(F)F)cc2)n1,-7.3%
24,Cc1cccc(NC(=O)CSc2nnc(-c3ccccc3)n2N)c1C,-15%
25,CCC(C)(C)n1nnnc1C(c1cc2ccc(OC)cc2[nH]c1=O)N1CCc2ccccc2C1 (centres undefined),35%

row,SMILES,cytotoxicity
1,CCC(=O)Nc1ccc(NC(=O)c2cc3ccccc3o2)cc1,-17.1%
2,O=C(C(NS(=O)(=O)c1cccs1)c1ccccc1)N1CCN(c2ccccc2)CC1 (centres undefined),-9.8%
3,Cc1c(C(=O)OCC2CCCO2)[nH]c2c1C(=O)CC(c1ccc(N(C)C)cc1)C2 (centres undefined),3.2%
4,O=C(c1cc(-c2cccs2)on1)N1CCN(c2ccccc2)CC1,50.8% (active)
5,CC[C@]1(O)C[C@@H]2CN(CCc3c([nH]c4ccccc34)[C@@](C(=O)OC)(c3cc4c(cc3OC)N(C)[C@H]3[C@@](O)(C(=O)OC)[C@H](OC(C)=O)[C@]5(CC)C=CCN6CC[C@]43[C@@H]65)C2)C1,74.9% (active)
6,Cc1nc(Sc2nnnn2C)c2c3c(sc2n1)CCC3,68.5% (active)
7,O=C(Oc1c(Cl)cc(Cl)c2cccnc12)N1CCOCC1,-2.4%
8,CCOC(=O)CSC1=C(C#N)C(c2ccccc2OC)CC(=O)N1 (centres undefined),30.7%
9,Cc1[nH]nc(-c2ccc(O)cc2O)c1Oc1ccccc1,63.9% (active)
10,Cc1ccc(-n2c(N)c(-c3nc4ccccc4n3C)sc2=S)cc1,9.5%
11,CCCOc1ccc(N2C(=O)C3ON(c4ccccc4)C(c4ccc(O)c(OC)c4)C3C2=O)cc1 (centres undefined),81.7% (active)
12,CCOC(=O)CC(=O)CSC1=C(C#N)C(c2ccccc2OC)CC(=O)N1 (centres undefined),70.2% (active)
13,CC(C)C(=O)Nc1c2c(nc3ccccc13)N(C)CC2,-4%
14,CCCNc1nc2c(c(=O)[nH]c(=O)n2C)n1CCC(C)C,9%
15,CCOC(=O)CC(=O)Nc1nnc(CC(C)C)s1,-10.3%
16,CCNc1sc(C(=O)c2cccs2)c(N)c1-c1nc2ccccc2s1,74.9% (active)
17,O=C(c1ccccc1)c1ccncc1,56.1% (active)
18,Cc1ccc2nc(N3CCN(C(=O)c4cccs4)CC3)c(C#N)cc2c1,2%
19,O=C(O)CCN1C(=O)C2C3C=CC(C3)C2C1=O (centres undefined),4.7%
20,O=C(c1cccc(F)c1)N1CCN(c2cccc(Cl)c2)CC1,26.8%
21,COC(=O)CN(c1ccc(F)cc1)S(=O)(=O)c1ccccc1,-5.6%
22,CCOc1ccc2[nH]c(=O)c(CN(Cc3cccs3)C(CC)c3nnnn3C(C)(C)CC)cc2c1 (centres undefined),30.4%
23,Clc1ccccc1Cn1nnc2c(Nc3ccccc3)ncnc21,-4.9%
24,c1ccc2oc(SCc3nc4ccccc4s3)nc2c1,1.9%
25,CCOC(=O)c1c(CNCCN(CC)CC)n(C)c2cc(Br)c(OC)cc12,71.2% (active)

row,SMILES,cytotoxicity
1,CCSc1nnc(-c2ccc(S(=O)(=O)N3CCOCC3)cc2)n1CC1CCCO1 (centres undefined),14%
2,COc1cc(OC)cc(-n2nnnc2SCC(=O)N2CCCC2)c1,-16%
3,O=C(COC(=O)c1cccc(S(=O)(=O)N2CCc3ccccc32)c1)NC1CCS(=O)(=O)C1 (centres undefined),23.6%
4,CC1CCc2nc(NC(=O)CN3CCN(Cc4ccc5c(c4)OCO5)CC3)sc2C1 (centres undefined),56.9% (active)
5,O=C1CCCc2nc(N3CCN(c4ccccc4)CC3)ncc21,20.9%
6,C=CCn1cnc2c(c1=O)c1nc3ccccc3nc1n2-c1ccc(C)cc1,13.4%
7,C=CCn1c(=O)c(C(=O)Nc2nnc(C)s2)c(O)c2ccccc21,9.1%
8,Clc1ccc(NC2=NCCC2)cc1Cl,-1.4%
9,O=C(NCCCN1CCCCCC1)c1ccc(CS(=O)(=O)Cc2ccccc2F)o1,-3%
10,CCC(C)Sc1nnc(Cc2cc(=O)[nH]c(=O)[nH]2)n1-c1ccc(F)cc1 (centres undefined),-12.7%
11,COC(=O)c1ccc(Oc2cc(C)nc(SC)n2)cc1,53.4% (active)
12,Cc1cc2c(c(=O)n1CCN(C)C)C(c1ccc(Cl)cc1)C(C#N)=C(N)O2 (centres undefined),-10.1%
13,COc1ccc(C2=CC(c3c(C)nn(-c4ccccc4)c3Cl)n3nnnc3N2)cc1OC (centres undefined),84.4% (active)
14,Cc1nn(-c2nc3ccccc3s2)c(N)c1-c1ccccc1,5.2%
15,FC(F)(F)c1cc(-c2ccccc2)nc(N2CCCCC2)n1,-12.8%
16,CC(=O)c1ccc(NC(=O)CSc2nnc(Cn3c(=O)sc4ccccc43)n2C)cc1,-1.4%
17,COc1cccc(-c2nnc(NC(=O)c3ccccc3Br)o2)c1,24.6%
18,OCCN(CCO)c1ncnc2c1sc1nc(N3CCOCC3)c3c(c12)CCCC3,34.4%
19,Cc1cc(C)nc(SCC(=O)c2ccc(O)cc2O)n1,-9.3%
20,O=c1oc2ccccc2n1CCn1c2ccccc2c2nc3ccccc3nc21,14.9%
21,O=C(c1ccc(CN2CCc3ccccc3C2)cc1)N1CCCCC1,-21.9%
22,C=CCn1c(=N)c(C(=O)OCC)cc2c(=O)n3cccc(C)c3nc21,9.2%
23,CC(OC(=O)C1CC=CCC1C(N)=O)C(Cl)=C(Cl)Cl (centres undefined),-9.4%
24,O=C(CCC(=O)N(c1ccccc1)C(C(=O)NC1CCCC1)c1ccncc1)Nc1cccnc1 (centres undefined),-0.5%
